This is an account of results in paper PMC7862700, “An all-to-all approach to the identification of sequence-specific readers for epigenetic DNA modifications on cytosine”.

What all share (assay): DAPPL (digital affinity profiling via proximity ligation, sequencing); 10 mM Tris-HCl pH 7.5, 50 mM NaCl, 1 mM DTT, 4% glycerol, room temperature, 30 min; GST-TFs on glutathione beads, 16-mer random dsDNA library, 0.1% formaldehyde crosslink after washing; high values mean tight binding
Holding throughout (settings): protein: recombinant; tags: N-terminal GST; dsDNA, one strand shown

One assay has as its target T1, ELK1 (Homo sapiens, UniProt P19419 1-428).
T1 sequence: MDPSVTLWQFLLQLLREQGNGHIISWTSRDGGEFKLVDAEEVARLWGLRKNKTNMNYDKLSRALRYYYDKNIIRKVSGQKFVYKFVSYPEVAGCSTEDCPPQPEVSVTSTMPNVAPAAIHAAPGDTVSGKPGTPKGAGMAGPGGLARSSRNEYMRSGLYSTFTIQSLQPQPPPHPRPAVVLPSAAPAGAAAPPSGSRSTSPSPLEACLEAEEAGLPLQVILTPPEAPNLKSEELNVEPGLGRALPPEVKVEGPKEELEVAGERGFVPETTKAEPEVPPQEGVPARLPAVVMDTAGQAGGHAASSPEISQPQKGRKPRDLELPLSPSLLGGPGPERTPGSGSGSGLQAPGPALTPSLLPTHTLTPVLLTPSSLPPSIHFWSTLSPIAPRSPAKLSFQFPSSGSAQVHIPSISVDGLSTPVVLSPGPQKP
Summed up:
(§1)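 Binding signal is each hexamer's read frequency for a factor divided by its frequency in the tag-only sample. The factors were GST-fused human transcription factors from yeast, captured on glutathione beads, DNA-barcoded and pooled with that sample. Pools were incubated with 200 nmole of a random double-stranded 16-mer DNA library in Tris/NaCl/DTT/glycerol buffer at room temperature for 30 min, then washed, crosslinked with 0.1% formaldehyde, proximity-ligated with BsaI/T4 ligase (1 h, 37 °C), PCR-amplified and sequenced on an Illumina NextSeq500.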

For the next assay, the target named is T2, ERG (Homo sapiens, UniProt P11308 1-479).
T2 sequence: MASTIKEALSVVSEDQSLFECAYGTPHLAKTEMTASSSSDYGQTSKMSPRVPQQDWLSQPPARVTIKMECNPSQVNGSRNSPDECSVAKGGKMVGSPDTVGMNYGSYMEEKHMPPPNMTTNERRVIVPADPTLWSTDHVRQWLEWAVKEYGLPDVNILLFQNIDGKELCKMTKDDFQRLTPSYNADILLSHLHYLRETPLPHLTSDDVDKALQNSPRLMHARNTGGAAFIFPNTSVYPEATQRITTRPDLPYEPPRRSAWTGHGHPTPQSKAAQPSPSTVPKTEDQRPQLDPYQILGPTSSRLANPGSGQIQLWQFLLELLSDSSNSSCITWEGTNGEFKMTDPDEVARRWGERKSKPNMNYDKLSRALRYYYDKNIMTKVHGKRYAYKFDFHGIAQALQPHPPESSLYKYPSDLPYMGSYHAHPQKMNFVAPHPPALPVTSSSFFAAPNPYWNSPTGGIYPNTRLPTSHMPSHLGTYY
Summed up: as §1

In another assay the target is ELF1 (Homo sapiens, UniProt P32519 1-619). Summed up:
as §1

The next assay has as its target T3, EHF (Homo sapiens, UniProt Q9NZC4 1-300).
T3 sequence: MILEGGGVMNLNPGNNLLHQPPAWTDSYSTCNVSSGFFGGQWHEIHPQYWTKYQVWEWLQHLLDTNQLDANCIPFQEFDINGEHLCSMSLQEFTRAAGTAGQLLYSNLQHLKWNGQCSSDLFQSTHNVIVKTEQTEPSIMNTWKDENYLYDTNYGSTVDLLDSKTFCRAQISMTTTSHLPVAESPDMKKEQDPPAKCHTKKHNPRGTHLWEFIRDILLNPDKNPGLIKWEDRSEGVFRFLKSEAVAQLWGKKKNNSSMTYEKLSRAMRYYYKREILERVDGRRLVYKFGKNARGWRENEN
The essentials:
as §1

For the next assay, the target named is SPI1 (Homo sapiens, UniProt P17947 1-270). Summed up: as §1
In a further assay the target is T4, SPIC (Homo sapiens, UniProt Q8N5J4 1-248).
T4 sequence: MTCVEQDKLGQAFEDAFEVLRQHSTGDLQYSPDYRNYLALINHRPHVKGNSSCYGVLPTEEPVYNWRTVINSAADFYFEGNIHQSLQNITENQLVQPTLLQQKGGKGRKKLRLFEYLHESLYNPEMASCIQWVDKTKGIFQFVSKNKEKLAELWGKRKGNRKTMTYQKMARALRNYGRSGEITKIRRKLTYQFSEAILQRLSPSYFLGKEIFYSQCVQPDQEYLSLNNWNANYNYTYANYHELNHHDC
Summed up:
as §1

For another assay, the target named is ELF4 (Homo sapiens, UniProt Q99607 1-663). The essentials:
as §1

In a further assay the target is T5, ELK4 (Homo sapiens, UniProt P28324-2 1-405).
T5 sequence: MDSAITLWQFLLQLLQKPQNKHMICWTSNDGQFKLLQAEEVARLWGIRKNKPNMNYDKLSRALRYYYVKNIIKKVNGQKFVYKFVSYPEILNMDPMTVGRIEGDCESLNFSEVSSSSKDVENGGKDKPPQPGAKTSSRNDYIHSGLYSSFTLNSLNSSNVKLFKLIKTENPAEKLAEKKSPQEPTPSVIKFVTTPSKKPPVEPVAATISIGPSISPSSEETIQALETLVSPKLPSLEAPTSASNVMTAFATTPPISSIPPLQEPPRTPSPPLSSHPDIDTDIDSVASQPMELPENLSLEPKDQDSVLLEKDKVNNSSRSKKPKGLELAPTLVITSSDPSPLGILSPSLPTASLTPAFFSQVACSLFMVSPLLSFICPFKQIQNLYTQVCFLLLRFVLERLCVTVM
The essentials: as §1

The target of a further assay is T6, ERF (Homo sapiens, UniProt P50548 1-548).
T6 sequence: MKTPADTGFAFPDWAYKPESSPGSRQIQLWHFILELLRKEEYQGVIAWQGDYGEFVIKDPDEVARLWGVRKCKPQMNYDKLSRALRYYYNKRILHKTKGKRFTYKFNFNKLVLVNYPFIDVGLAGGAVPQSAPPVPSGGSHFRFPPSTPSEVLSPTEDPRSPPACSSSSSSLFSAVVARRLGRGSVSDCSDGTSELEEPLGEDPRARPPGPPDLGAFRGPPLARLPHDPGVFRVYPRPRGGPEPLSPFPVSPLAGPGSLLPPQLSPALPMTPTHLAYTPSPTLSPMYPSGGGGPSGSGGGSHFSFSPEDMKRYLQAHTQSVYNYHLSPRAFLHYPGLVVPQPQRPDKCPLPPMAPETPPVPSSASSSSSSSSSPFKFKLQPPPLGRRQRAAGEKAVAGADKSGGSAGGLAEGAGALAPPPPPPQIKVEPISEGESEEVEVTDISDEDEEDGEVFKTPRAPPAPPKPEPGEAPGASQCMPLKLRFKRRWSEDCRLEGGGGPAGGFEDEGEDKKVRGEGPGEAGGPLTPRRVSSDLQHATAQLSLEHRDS
Summed up: as §1

The next assay addresses T7, ETV3L (Homo sapiens, UniProt Q6ZN32 1-361).
T7 sequence: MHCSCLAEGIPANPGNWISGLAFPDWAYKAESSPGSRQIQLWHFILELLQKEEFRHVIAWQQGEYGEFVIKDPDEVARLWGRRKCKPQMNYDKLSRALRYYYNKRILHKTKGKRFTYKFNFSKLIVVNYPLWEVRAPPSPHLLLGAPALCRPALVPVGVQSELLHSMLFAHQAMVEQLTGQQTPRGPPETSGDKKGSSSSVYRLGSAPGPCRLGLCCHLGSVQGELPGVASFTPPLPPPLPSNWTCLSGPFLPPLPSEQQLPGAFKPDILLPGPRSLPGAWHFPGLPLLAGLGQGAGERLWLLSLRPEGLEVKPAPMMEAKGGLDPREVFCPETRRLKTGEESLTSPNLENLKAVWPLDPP
Summed up: as §1

A further assay deals with T8, ETV3 (Homo sapiens, UniProt P41162-2 1-143).
T8 sequence: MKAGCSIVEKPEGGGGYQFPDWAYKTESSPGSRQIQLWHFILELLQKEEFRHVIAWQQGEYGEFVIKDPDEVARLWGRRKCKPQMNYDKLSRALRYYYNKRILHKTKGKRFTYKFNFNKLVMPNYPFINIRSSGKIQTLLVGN
The essentials: as §1

ELF1, sequence (P32519 whole entry): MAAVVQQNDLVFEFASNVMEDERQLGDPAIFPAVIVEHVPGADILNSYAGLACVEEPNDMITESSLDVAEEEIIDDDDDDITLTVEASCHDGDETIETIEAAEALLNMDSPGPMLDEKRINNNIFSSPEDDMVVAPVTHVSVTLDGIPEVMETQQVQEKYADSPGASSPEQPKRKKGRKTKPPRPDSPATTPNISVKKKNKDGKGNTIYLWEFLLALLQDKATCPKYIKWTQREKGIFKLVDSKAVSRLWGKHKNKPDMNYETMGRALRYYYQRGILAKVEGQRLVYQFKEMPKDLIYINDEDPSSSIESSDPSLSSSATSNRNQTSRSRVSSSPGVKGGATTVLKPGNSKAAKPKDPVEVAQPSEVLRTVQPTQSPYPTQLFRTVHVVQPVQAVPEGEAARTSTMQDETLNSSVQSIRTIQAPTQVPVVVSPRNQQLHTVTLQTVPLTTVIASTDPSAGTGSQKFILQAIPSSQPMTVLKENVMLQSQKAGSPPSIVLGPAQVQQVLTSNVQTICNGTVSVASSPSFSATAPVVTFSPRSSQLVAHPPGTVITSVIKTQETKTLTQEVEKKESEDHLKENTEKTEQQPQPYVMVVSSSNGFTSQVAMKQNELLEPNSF
ELF4, sequence (Q99607 whole entry): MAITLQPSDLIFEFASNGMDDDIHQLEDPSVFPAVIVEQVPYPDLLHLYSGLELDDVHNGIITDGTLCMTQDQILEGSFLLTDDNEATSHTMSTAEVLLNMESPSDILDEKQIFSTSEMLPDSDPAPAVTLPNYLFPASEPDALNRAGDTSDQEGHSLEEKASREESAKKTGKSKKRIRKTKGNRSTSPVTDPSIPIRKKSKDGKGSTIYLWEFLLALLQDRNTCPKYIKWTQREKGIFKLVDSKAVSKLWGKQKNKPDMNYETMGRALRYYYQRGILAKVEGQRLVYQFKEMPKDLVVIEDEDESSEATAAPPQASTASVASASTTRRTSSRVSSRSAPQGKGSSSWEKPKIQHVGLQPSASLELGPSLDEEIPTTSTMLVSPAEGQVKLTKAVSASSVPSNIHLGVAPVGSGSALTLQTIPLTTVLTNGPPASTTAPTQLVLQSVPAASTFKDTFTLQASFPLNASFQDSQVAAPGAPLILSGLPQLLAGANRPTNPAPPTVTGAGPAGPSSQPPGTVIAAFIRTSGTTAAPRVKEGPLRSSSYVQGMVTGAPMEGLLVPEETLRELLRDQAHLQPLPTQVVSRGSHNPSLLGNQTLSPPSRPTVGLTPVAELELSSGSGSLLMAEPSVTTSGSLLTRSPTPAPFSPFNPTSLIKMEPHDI

For CGCCAT, the binding signal with ELK1 is 1.01 fold enrichment (6-mer frequency, TF over GST control); in the assay with ERG, 1.02 fold enrichment (6-mer frequency, TF over GST control); with ELF1, 1.02 fold enrichment (6-mer frequency, TF over GST control); in the assay with EHF, 1.01 fold enrichment (6-mer frequency, TF over GST control); with SPI1 it was 1.08 fold enrichment (6-mer frequency, TF over GST control); with SPIC, 1.06 fold enrichment (6-mer frequency, TF over GST control). For the same sequence, the binding signal in the assay with ELF4 is 1.12 fold enrichment (6-mer frequency, TF over GST control); in the assay with ELK4 it was 1.1 fold enrichment (6-mer frequency, TF over GST control); with ERF it was 1.08 fold enrichment (6-mer frequency, TF over GST control); with ETV3L, 1.08 fold enrichment (6-mer frequency, TF over GST control); with ETV3, 1.02 fold enrichment (6-mer frequency, TF over GST control).
